# Measurements published in PubChem BioAssay (NCATS).
# Records with an inconclusive call do not appear. Calls of active or inactive are those of the source. Calls come from the whole dose curve; as a rule, active = well fitted cell-killing curve with a large enough effect; inconclusive = small, poorly fitted or top-dose-only effect; inactive = no such curve, though single readings can be large or run the other way.
# Experiment: qHTS of pediatric cancer cell lines to identify multiple opportunities for drug repurposing: Confirmatory screen for DAOY cells (AID 1347114); note: nearly all actives have a fitted effect of over 65% in size
# Conditions: DAOY medulloblastoma cells viability, cytotoxicity qHTS; series mostly up to 45.9 µM; activity change, negative = cytotoxic: at the top concentration
# Excerpt: Drug repurposing or repositioning has been offered as a strategy for drug development in oncology programs. This approach has special potential for childhood cancers and other rare or orphan diseases, where the expected return on new drug development has been a disincentive to pharmaceuticals.
# In this project we exploit the poly-pharmacology of drugs to discover new indications via phenotypic screening of a panel of 19 well-characterized cell lines derived from solid tumors seen in children and adolescents. The goal is to identify approved drugs with previously unrecognized anticancer properties that has the potential to reveal new mechanisms and biological processes involved in carcinogenesis or drug resistance. We employed a titration-based paradigm (quantitative high-throughput screening or qHTS), where all compounds were tested at multiple concentrations for their effect on cell viability. Concentration-response curves (CRCs) were derived directly from the primary screen, and both potency and efficacy values were used to identify compounds with robust bioactivity profiles. We screened the NIH Chemical Genomics Center (NCGC) Pharmaceutical Collection (NPC) and Mechanism Interrogation Plate (MIPE) small molecule collections of approved and investigational compounds against these cell lines; and measured metabolically active cells after 48 hours of compound treatment as a proxy for cell viability.
# Assay Submitter: Nathalia J. Martinez, National Center for Advancing Translational Sciences, National Institutes of Health, Rockville, MD, USA; email: natalia.martinez@nih.gov
# [1] Shen, M et al. Quantitative high-throughput phenotypic screening of pediatric cancer cell lines identifies multiple opportunities for drug repurposing. Oncotarget 2017 Dec 19;9(4):4758-4772. PMID 29435139.
# The cells were obtained from University of North Carolina (UNC), Pediatric Preclinical Testing Program (PPT), and Coriell Institute (CI).
# qHTS cell viability assay:
# Cells were assayed in growth media at a density of 500-1,000 cells/well. Five microliters of cells were dispensed into 1,536-well, white, solid-bottom, TC-treated plates (Greiner Bio One) using a multidrop dispenser and incubated at 37 degrees C, 5% CO2, under a humidified atmosphere for 5 hours. Twenty-three nanoliters of compounds and controls (neutral control DMSO or positive control bortezomib at final concentration of 2.3 µM) were subsequently transferred by Kalypsys pintool. For primary screens, the MIPE collection was tested at 11-point dilutions (final concentrations range from 0.78 nM to 46 µM) and the NPC collection at 8-point dilutions (final concentrations range from 0.59 nM to 46 µM). Compounds tested in follow-up screens were assayed at 11-point dilutions. Cells were incubated for 48 hours, followed by addition of 3 uL of CellTiter-Glo (Promega). After a 15 min incubation at room temperature, samples were analyzed for luminescence intensity using a ViewLux High-throughput CCD imager equipped with clear filters.
# % is set by controls: 0 for no effect and ±100 for the full control effect; potency is the fitted concentration of half-maximal effect.
SMILES,Potency,"activity change, negative = cytotoxic"
O=C1c2c(O)ccc(O)c2C(=O)c2c(NCCNCCO)ccc(NCCNCCO)c21,7.37 µM (active),–
CN(Cc1cnc2nc(N)nc(N)c2n1)c1ccc(C(=O)N[C@@H](CCC(=O)O)C(=O)O)cc1,0.117 µM (active),–
CN(C)CCCN1c2ccccc2CCc2ccc(Cl)cc21,20.8 µM (active),–
CN1CCN(CCCN2c3ccccc3Sc3ccc(Cl)cc32)CC1,20.8 µM (active),–
O=C(Nc1ccc([N+](=O)[O-])cc1Cl)c1cc(Cl)ccc1O,1.02 µM (active),–
CCC1(c2ccccc2)C(=O)NCNC1=O,–,9.3% (inactive)
COC(=O)Nc1nc2ccc(C(=O)c3cccs3)cc2[nH]1,0.131 µM (active),–
CCCCc1oc2ccccc2c1C(=O)c1cc(I)c(OCCN(CC)CC)c(I)c1,31.6 µM (active),–
CC(C)C(=O)Nc1ccc([N+](=O)[O-])c(C(F)(F)F)c1,16.5 µM (active),–
CC(CCc1ccc(O)cc1)NCCc1ccc(O)c(O)c1 (stereo not drawn),–,-8.33% (inactive)
O=C(c1ccc(OCCN2CCCCC2)cc1)c1c(-c2ccc(O)cc2)sc2cc(O)ccc12,32.9 µM (active),–
COc1cc2c(c(OC)c1OC)-c1ccc(OC)c(=O)cc1[C@@H](NC(C)=O)CC2,0.02 µM (active),–
CC[C@@]1(O)C(=O)OCc2c1cc1n(c2=O)Cc2cc3c(CN(C)C)c(O)ccc3nc2-1,5.22 µM (active),–
NC12CC3CC(CC(C3)C1)C2,–,-3.35% (inactive)
CC(C)NCC(O)c1ccc(O)c(O)c1 (stereo not drawn),–,-4.75% (inactive)
CC(C)Cc1ccc(C(C)C(=O)O)cc1 (stereo not drawn),3.69 µM (active),–
NC(=O)NO,–,-5.46% (inactive)
Clc1ccc2nsnc2c1NC1=NCCN1,–,7.51% (inactive)
